Structures can show the parent of a compound that is named as a salt.
System: Saccharomyces cerevisiae
Experiment: fraction of cells in G1 phase (DNA content, flow cytometry); higher = more cells with unreplicated DNA (G1 delay)
Settings: temperature: 30 C; YPD; JTY2953 pdr5 snq2 (sensitized); drug added to: actively dividing cells; 6 h
How it was run: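 S. cerevisiae in YPD at 30°C was dosed with library drugs, using a final 20 µg/ml for sensitized JTY2953 diluted 1∶200 from overnight and fixed at 6–7 h, or dosing dividing JTY2953 (fixed at 6 h) and BY4741 (fixed at 4.33 h). Ethanol-fixed, SYTOX Green-stained cells were read by flow cytometry (10,000 events). The G1 fraction is taken as the Dean-Jett-Fox G1 peak area divided by the G1 and G2/M areas combined.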

Compound | fraction of cells in G1 phase
CCN(CC)C(=S)SSC(=S)N(CC)CC [Disulfiram] (67.4445 µM) | 0.466
Cc1ccc(-c2cc(C(F)(F)F)nn2-c2ccc(S(N)(=O)=O)cc2)cc1 [Celecoxib] (52.4412 µM) | 0.299
COC(=O)C1=C(C)NC(C)=C(C(=O)OCC(C)C)C1c1ccccc1[N+](=O)[O-] (stereo unspecified) [Nisoldipine] (51.4901 µM) | 0.587
CSc1ccc2c(c1)N(CCC1CCCCN1C)c1ccccc1S2 (stereo unspecified) [Thioridazine HCl] (53.969 µM) | 0.469
COC(=O)C1=C(C)NC(C)=C(C(=O)OCCCN2CCC(c3ccccc3)(c3ccccc3)CC2)[C@H]1c1cccc([N+](=O)[O-])c1 [Niguldipine HCl] (30.9502 µM) | 0.389
CCOC(=O)N1CCC(=C2c3ccc(Cl)cc3CCc3cccnc32)CC1 [Loratadine] (52.2338 µM) | 0.448
Clc1ccc(CCC(Cn2ccnc2)Sc2c(Cl)cccc2Cl)cc1 (stereo unspecified) [Butoconazole nitrate] (42.123 µM) | 0.478
CN(C)CCOc1ccc(/C(=C(/CCCl)c2ccccc2)c2ccccc2)cc1 [Toremifene] (49.2645 µM) | 0.524

Same assay, conditions: temperature: 30 C; YPD; JTY2953 pdr5 snq2 (sensitized); drug added to: cultures diluted from stationary phase; 6-7 h

Compound | fraction of cells in G1 phase
COc1c(C)c2c(c(O)c1C/C=C(\C)CCC(=O)O)C(=O)OC2 [Mycophenolic acid] (62.4326 µM) | 0.54
CC[C@@]1(O)C(=O)OCc2c1cc1n(c2=O)Cc2cc3cc(O)ccc3nc2-1 [10-hydroxycamptothecin] (54.8906 µM) | 0.499
CC(C)Nc1cccnc1N1CCN(C(=O)c2cc3cc(NS(C)(=O)=O)ccc3[nH]2)CC1 [Delavirdine mesylate] (43.8048 µM) | 0.487
CCCNCC(O)COc1ccccc1C(=O)CCc1ccccc1 (stereo unspecified) [Propafenone] (58.5652 µM) | 0.489
O=C(O)COCCN1CCN(C(c2ccccc2)c2ccc(Cl)cc2)CC1 (stereo unspecified) [Cetirizine 2HCl] (43.3088 µM) | 0.492
CCN(CC)C(=S)SSC(=S)N(CC)CC [Disulfiram] (67.4445 µM) | 0.876
Cc1ccc(-c2cc(C(F)(F)F)nn2-c2ccc(S(N)(=O)=O)cc2)cc1 [Celecoxib] (52.4412 µM) | 0.863
N.N.O=C([O-])C[O-].[Pt+2] [Nedaplatin] (65.9657 µM) | 0.545
COc1ccccc1OCC(O)CO (stereo unspecified) [Guaifenesin] (100.898 µM) | 0.463
COC(=O)C1=C(C)NC(C)=C(C(=O)OCC(C)C)C1c1ccccc1[N+](=O)[O-] (stereo unspecified) [Nisoldipine] (51.4901 µM) | 0.605
CCCc1nc2c(C)cc(-c3nc4ccccc4n3C)cc2n1Cc1ccc(-c2ccccc2C(=O)O)cc1 [Telmisartan] (38.8627 µM) | 0.543
CN(C)CC/C=C1/c2ccccc2COc2ccc(CC(=O)O)cc21 [Olopatadine] (59.2729 µM) | 0.431
CC(CCc1ccc(O)cc1)NCCc1ccc(O)c(O)c1 (stereo unspecified) [Dobutamine HCl] (66.3594 µM) | 0.528
N[C@@H](Cc1ccc(O)c(O)c1)C(=O)O [Levodopa] (101.424 µM) | 0.487
CC(C)NCC(O)COc1ccc(CC(N)=O)cc1 (stereo unspecified) [Atenolol] (75.0911 µM) | 0.454
Cc1c(Cl)cccc1Nc1ccccc1C(=O)O [Tolfenamic acid] (76.4204 µM) | 0.53
CCC[C@@H]1C[C@@H](C(=O)N[C@@H]([C@H]2O[C@H](SC)[C@H](O)[C@@H](O)[C@H]2O)[C@@H](C)O)N(C)C1 [Lincomycin] (49.195 µM) | 0.539
CNNCc1ccc(C(=O)NC(C)C)cc1 [Procarbazine HCl] (90.3731 µM) | 0.49
CC(C)(C)NC(=O)[C@H]1CC[C@H]2[C@@H]3CC[C@H]4NC(=O)C=C[C@]4(C)[C@H]3CC[C@]12C [Finasteride] (53.6833 µM) | 0.558
C[C@]12CC[C@@H]3c4ccc(O)cc4C[C@@H](CCCCCCCCC[S+]([O-])CCCC(F)(F)C(F)(F)F)[C@H]3[C@@H]1CC[C@@H]2O (stereo partly specified) [Fulvestrant] (32.9606 µM) | 0.458
NNC(=O)c1ccncc1 [Isoniazid] (145.834 µM) | 0.518
CSc1ccc2c(c1)N(CCC1CCCCN1C)c1ccccc1S2 (stereo unspecified) [Thioridazine HCl] (53.969 µM) | 0.729
Cc1cnc(C(=O)NCCc2ccc(S(=O)(=O)NC(=O)NC3CCCCC3)cc2)cn1 [Glipizide] (44.8889 µM) | 0.577

— the supplement of paper PMC3342239
